Shown are actives, neighbours in structure and some others; about 3.1% of the full set was active somewhere.
GoLoco inh red: qHTS Assay for Inhibitors of RGS12 GoLoco Motif Activity (Red Fluorophore); Guanine nucleotide-binding protein G(i) subunit alpha-1 (Homo sapiens), P63096; Gai1:RGS12 GoLoco peptide FP, rhodamine, 10 min; Potency, µM (doses to about 61.6 µM), most hits filed as inhibitors; 230,000 tested, 0.44% active; AID 880, 2007; active means well fitted inhibition curve with a large enough effect, not every such curve was filed as active; inactive means no such curve, though single readings can be large or run the other way; further: nearly all actives have a fitted effect of over 30% in size
Target sequence (P63096 whole entry, looked up): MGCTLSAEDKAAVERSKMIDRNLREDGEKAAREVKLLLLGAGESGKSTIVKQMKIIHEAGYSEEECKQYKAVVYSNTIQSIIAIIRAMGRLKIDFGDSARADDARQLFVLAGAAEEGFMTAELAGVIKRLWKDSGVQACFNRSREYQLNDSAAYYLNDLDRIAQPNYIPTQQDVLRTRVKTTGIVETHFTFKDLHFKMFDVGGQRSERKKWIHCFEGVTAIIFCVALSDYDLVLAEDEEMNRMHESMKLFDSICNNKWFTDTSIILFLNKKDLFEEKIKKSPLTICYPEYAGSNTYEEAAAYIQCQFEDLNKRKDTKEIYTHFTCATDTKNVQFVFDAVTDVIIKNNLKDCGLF
TRb SRC2 PPI: qHTS for Inhibitors of the Interaction of Thyroid Hormone Receptor and Steroid Receptor Coregulator 2; TRbeta-SRC2 peptide binding, fluorescence polarization; receptor liganded with 1 µM T3; Potency, µM (series often up to 106 µM), actives largely listed as inhibitors; 280,000 tested, 0.065% active; further: nearly all actives have a fitted effect of over 50% in size
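Human TRb ligand-binding domain (0.6 uM) is mixed with 20 nM Texas Red SRC2 peptide and 1 uM T3; after compound addition and 5 hr at ambient temperature, polarization is measured and normalized to unbound and bound controls.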
Tau FP inhib: qHTS for Inhibitors of Tau Fibril Formation, Fluorescence Polarization; Microtubule-associated protein tau (Homo sapiens), P10636; K18 P301L tau heparin fibrillization, Alexa594 FP, 6 h; Potency, µM (highest dose often 57.7 µM), actives largely listed as inhibitors; 280,000 tested, 0.39% active; AID 1468, 2008; further: nearly all actives have a fitted effect of over 55% in size
Target sequence (P10636 561-689 P618L limits assumed): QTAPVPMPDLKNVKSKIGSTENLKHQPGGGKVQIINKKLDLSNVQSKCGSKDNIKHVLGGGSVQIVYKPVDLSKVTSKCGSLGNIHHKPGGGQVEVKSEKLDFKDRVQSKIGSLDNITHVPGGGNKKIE
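K18 P301L tau (15 uM unlabeled/0.24 uM Alexa 594-labeled, final) + compound + heparin 20 uM final; 100 mM NaOAc pH 7; 6 hr 37 C; ThT 30 uM final added, 1 hr RT; FP ex 555/em 632 nm.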
Tau fluor counter: Counterscreen qHTS for Inhibitors of Tau Fibril Formation, Fluorescence Polarization | tau K18 P301L Alexa594 fluorescence, heparin fibrillization | Potency, µM (doses to about 57.7 µM) | 280,000 tested, 0.93% active | AID 1463, 2008; further: nearly all actives have a fitted effect of over 55% in size
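Human tau K18 P301L (15 uM unlabeled, 0.24 uM Alexa 594-labeled) in 100 mM sodium acetate pH 7 with 20 uM heparin, 6 hr at 37 C. ThT 30 uM added, 1 hr ambient; Alexa 594 FP and total fluorescence read at 555/632 nm.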
TR SRC2 fluor cs: Total Fluorescence Counterscreen for Inhibitors of the Interaction of Thyroid Hormone Receptor and Steroid Receptor Coregulator 2; TRb/SRC2 Texas Red total fluorescence interference; Potency, µM (doses to about 106 µM); 280,000 tested, 0.29% active; active means well fitted curve in either direction with a large enough effect; inconclusive means small, poorly fitted or top-dose-only effect
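Flags fluorescent or light-absorbing compounds by total fluorescence, S + 2P, at 555 nm excitation and 632 nm emission. Mixture: 20 nM Texas Red SRC2 peptide, 0.6 uM human TRb LBD, 1 uM T3, 5% DMSO; compound exposure 5 h at ambient temperature.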
Tau fibril ThT: qHTS for Inhibitors of Tau Fibril Formation, Thioflavin T Binding; Microtubule-associated protein tau (Homo sapiens), P10636; recombinant tau K18 P301L (four-repeat tau fragment), heparin-induced fibrillization, ThT fluorescence; Potency, µM (series often up to 57.4 µM), usual class: inhibitors; 270,000 tested, 2.1% active; AID 1460, 2008; further: nearly all actives have a fitted effect of over 55% in size
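Tau K18 P301L fragment (15 uM unlabeled plus 0.24 uM Alexa 594-labeled) in 100 mM sodium acetate pH 7 with compound, fibrillization induced by 20 uM heparin for 6 hr at 37 C. Thioflavin T (30 uM) added, fluorescence read after 1 hr (ex 450, em 510 nm).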
Each line names hits and unclear results; the compound was inactive in the other large screens; [ ] = another dose, or the depositor's remark. Unless noted, the call rests on the fitted dose curve; in most records, active means well fitted curve in the direction sought with a large enough effect; inconclusive means small, poorly fitted or top-dose-only effect, or another doubt; inactive means no such curve, though single readings can be large; an effect the other way counts as inactive or inconclusive.

CC1(OC(=O)c2cccs2)C(=O)C=C2C=C(c3ccsc3)OC=C2C1=O (stereo not drawn)	Tau FP inhib inconclusive
O=S(=O)(/C(=C/c1ccc(C(F)(F)F)cc1)c1nc2ccccc2[nH]1)c1ccccc1	Tau FP inhib inconclusive, Tau fibril ThT 28.2µM
COc1cc(/C=C2\SC(=O)N(Cc3ccc(F)cc3)C2=O)cc([N+](=O)[O-])c1O	Tau fibril ThT 14.1µM
COc1cccc(NC(=O)CSC2=C(C#N)C(c3ccco3)C3=C(CCCC3=O)N2)c1 (stereo not drawn)	none
Cc1nn(-c2ccccc2)c2sc(C(=O)Nc3cccc(Cl)c3)cc12	Tau FP inhib 3.2µM, Tau fluor counter inconclusive, Tau fibril ThT inconclusive (no result: GoLoco inh red)
COc1cc(-c2nc3ccccn3c2/N=C/c2ccc(F)cc2)ccc1O	Tau fibril ThT inconclusive
O=[N+]([O-])c1ccc(/C=N/Nc2ccc3ccccc3c2)o1	Tau FP inhib inconclusive, Tau fluor counter 3.5µM[quencher], Tau fibril ThT 3.2µM
CC1=NN(c2nc(-c3ccc(C)cc3)cs2)C(=O)C1N=Nc1ccc2ccccc2c1 (stereo not drawn)	Tau fibril ThT 1.41µM
O=C(N/N=C/c1cc2c3c(c1O)CCCN3CCC2)c1ccccc1O	GoLoco inh red 28µM, Tau fluor counter 11µM[quencher], Tau fibril ThT 13µM
COC(=O)C1=CN(Cc2ccc(OC)cc2)C=C(C(=O)OC)C1c1cccs1	Tau fibril ThT inconclusive
CN1CCc2c(sc(/N=C/c3ccco3)c2C(N)=O)C1	Tau FP inhib inconclusive, Tau fibril ThT inconclusive (no result: GoLoco inh red)
C#CCn1cc(/C=N/NC(=O)COc2cccc3cccnc23)c2ccccc21	GoLoco inh red 0.794µM, Tau fibril ThT inconclusive
CCn1c(COc2ccc3c(c2)CCCC3)nnc1SCC(=O)Nc1nccs1	none
CCCCN1/C(=C/c2ccc3ccccc3[n+]2CC)Sc2ccccc21	Tau fibril ThT 14.1µM
O=C1CC(NCc2ccc3c(c2)OCO3)C(=O)N1Cc1ccc2c(c1)OCO2 (stereo not drawn)	none
Brc1ccc(-c2csc(NC3=NCCCCC3)n2)cc1	none
CCOc1cccc2sc(N(CCN(CC)CC)C(=O)c3ccco3)nc12	TR SRC2 fluor cs 14.1µM[quencher] (no result: GoLoco inh red)
O=[N+]([O-])c1ccc(-c2ccc(/C=N/O)o2)cc1	Tau fibril ThT 7.08µM
NC1=C([N+](=O)[O-])C(c2ccc(F)cc2)C2=C(CCCC2=O)O1 (stereo not drawn)	none
O=C(O)c1ccccc1N/N=C/c1c(Sc2nnnn2-c2ccccc2)nc2ccccn2c1=O	Tau fluor counter inconclusive, Tau fibril ThT 7.94µM
Cc1cccc(-c2c3c(=O)n(C)c(=O)n(C)c3cn2CC2CCCO2)c1 (stereo not drawn)	none
O=c1oc2ccccc2c(O)c1Cc1cc(Cl)c2cccnc2c1O	Tau FP inhib inconclusive, Tau fluor counter inconclusive, Tau fibril ThT 14.1µM
CCOC(=O)c1cnc(SC2CCc3ccccc3C2=O)nc1N (stereo not drawn)	Tau FP inhib inconclusive, Tau fluor counter inconclusive, Tau fibril ThT 28µM
C[N+](C)(C)C/C=C1/COCO1	GoLoco inh red 10µM
COC(=O)c1ccccc1NC(=O)NCC1CCCO1 (stereo not drawn)	none
CSc1nsc(/C=C/Nc2ccc(O)cc2C)c1C#N	TRb SRC2 PPI 45µM, Tau FP inhib 25µM, Tau fluor counter inconclusive, TR SRC2 fluor cs 50µM[fluorescent], Tau fibril ThT 16µM
COCCNC(=O)CSc1nc(-c2ccc(F)cc2)[nH]c1-c1ccc(Cl)cc1	Tau FP inhib inconclusive, Tau fluor counter inconclusive (no result: GoLoco inh red)
CS(=O)(=O)N(CCc1ccccc1)CC(=O)Nc1ccc2c(c1)OCO2	none
CCOc1ccc2c(c1)-c1c(ssc1=S)C(C)(C)N2	Tau fluor counter 13µM[quencher], Tau fibril ThT 13µM
Cc1ccccc1S(=O)(=O)NC1OC(=O)C(Oc2ccccc2)=C1Br (stereo not drawn)	none
CN1CC=C2C(C#N)=C(N)C(C#N)(C#N)C(c3cccc(Cl)c3Cl)C2C1 (stereo not drawn)	Tau FP inhib inconclusive, Tau fibril ThT inconclusive
O=C(O)c1cc(N/N=C/c2ccc(N3CCOCC3)s2)ccc1Cl	Tau FP inhib inconclusive, Tau fluor counter inconclusive, Tau fibril ThT 11µM
COc1ccc(C2CC(c3ccccc3)Nc3nc(NS(C)(=O)=O)nn32)cc1 (stereo not drawn)	Tau fluor counter inconclusive (no result: Tau fibril ThT)
CCOC(=O)c1ccc(NC(=O)CSc2nnc(CNc3ccc(OC)cc3)n2C)cc1	Tau FP inhib inconclusive, Tau fibril ThT 14.1µM
CN1C2C=C3C(C#N)=C(N)C(C#N)(C#N)[C@H](c4c(F)cccc4F)[C@H]3C1CC2 (stereo partly drawn)	Tau FP inhib inconclusive, Tau fibril ThT 14.1µM
CCCCC(CC)C(=O)Nc1ccc(Nc2ccccc2)cc1 (stereo not drawn)	Tau fluor counter 10µM[quencher], Tau fibril ThT inconclusive
CCCC(=O)NC1=C(C#N)C2(CCCCC2)Cc2ccccc21	none
COC(=O)C1=CC(C(=O)c2cccs2)=NN(c2ccc(OC)cc2)C1C(=O)OC (stereo not drawn)	Tau fluor counter inconclusive, Tau fibril ThT 14µM
O=C1c2ccccc2C2=Nc3ccccc3SC(c3cccc(F)c3)C12 (stereo not drawn)	Tau FP inhib inconclusive, Tau fluor counter 12.6µM[quencher], Tau fibril ThT 12.6µM
Cc1cc(C(=O)Nc2nc(-c3ccccn3)cs2)ccc1[N+](=O)[O-]	Tau fluor counter inconclusive, Tau fibril ThT 11.2µM
COc1cc(/C=C(\C#N)c2nc3ccc(C)cc3[nH]2)cc([N+](=O)[O-])c1O	Tau fluor counter 8.9µM[quencher], Tau fibril ThT 2µM
Cc1ccc(-n2[nH]c(C)c(/C=N/Nc3ccc([N+](=O)[O-])cc3[N+](=O)[O-])c2=O)cc1	Tau FP inhib 10µM, Tau fluor counter 3.2µM[quencher], Tau fibril ThT 1.6µM
COc1cc(/C=N/NC(=O)c2cc(-c3ccco3)nc3ccccc23)cc(OC)c1O	Tau fluor counter inconclusive, Tau fibril ThT inconclusive
COc1ccc(CCN(C)CCCN2CC(c3ccccc3)CC2=O)cc1OC (stereo not drawn)	none
N#Cc1cccc(NC(=O)COC(=O)c2ccccc2Sc2ccccc2C#N)c1	Tau FP inhib 15.8µM, Tau fluor counter inconclusive (no result: GoLoco inh red)
O=C(N/N=C\c1ccc([N+](=O)[O-])o1)c1cncc(Br)c1	none (no result: Tau fibril ThT)
Cc1ccc(OCC(=O)NC2CC(C)(C)NC(C)(C)C2)cc1C	none
CCOC(=O)c1cnn(-c2ccccc2)c1-n1cccc1C(=O)C(=O)Nc1ccc(OC)cc1	none
O=C1CC(c2ccccc2)CC(=NCCO)/C1=C(\O)CCCN1C(=O)c2ccccc2C1=O (stereo not drawn)	none
COc1ccc(-c2coc3cc(O)ccc3c2=O)c(O)c1O	Tau FP inhib 16µM, Tau fluor counter 13µM[quencher], Tau fibril ThT 10µM

Screening results: PubChem BioAssay, National Center for Advancing Translational Sciences (NCATS)
